The subject of the test is firefly luciferase (FLuc). The experiment in a line: residual bioluminescent signal relative to negative (DMSO) control; higher = less interference (more residual luciferase signal). The method, then: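 Purified luciferase (FLuc 10 nM + 10 uM D-luciferin; NLuc 10 pM + 10 uM furimazine; RLuc 50 pM + 2 uM coelenterazine) in 384-well plates; metal salt pre-incubated with enzyme 10 min at RT, substrate added and luminescence read after 10 min. Signal normalised to plate DMSO negative control (% N_VALUE = x/mean neg *100); triplicate wells at 0.01, 1 and 5 mM salt.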

[1] abbreviates: metal salt concentration 0.01 mM, HEPES conditions (100 mM HEPES, 5 mM MgSO4, 10 uM ATP, pH 7.5).
Setting [2] is: metal salt concentration 0.01 mM, screening conditions (0.5 mM Tris, 50 mM glycine, 0.5 mM EDTA, 5 mM MgSO4, 10 uM ATP, pH 7.6).
[3] abbreviates: metal salt concentration 1 mM, HEPES conditions (100 mM HEPES, 5 mM MgSO4, 10 uM ATP, pH 7.5).
[4] abbreviates: metal salt concentration 1 mM, screening conditions (0.5 mM Tris, 50 mM glycine, 0.5 mM EDTA, 5 mM MgSO4, 10 uM ATP, pH 7.6).
Where [5] appears, read: metal salt concentration 5 mM, HEPES conditions (100 mM HEPES, 5 mM MgSO4, 10 uM ATP, pH 7.5).
[6] abbreviates: metal salt concentration 5 mM, screening conditions (0.5 mM Tris, 50 mM glycine, 0.5 mM EDTA, 5 mM MgSO4, 10 uM ATP, pH 7.6).

± gives the standard deviation of the averaged measurements.

On to `[Cl][Pt-2]([Cl])([Cl])[Cl].[K+].[K+]` [potassium tetrachloroplatinate(II)], for which the residual bioluminescent signal is 85 ± 8% under setting [1]; 87.9 ± 6.2% under setting [2]; 3.8 ± 0.62% under setting [3]; 0.659 ± 0.66% under setting [4]; 1.09 ± 0.23% under setting [5]; 0.343 ± 0.12% under setting [6].

As to `CC#N.CC#N.CC#N.CC#N.F[B-](F)(F)F.[Cu+]` [tetrakis(acetonitrile)copper(I) tetrafluoroborate], the residual bioluminescent signal was 0.543 ± 0.23% under setting [1]; 115 ± 2.9% under setting [2]; 0.407% under setting [3]; 0.474 ± 0.16% under setting [4]; 0.679 ± 0.47% under setting [5]; 0.422 ± 0.36% under setting [6].

For `O=S(=O)([O-])[O-].[Fe+2]` [iron(II) sulfate], the residual bioluminescent signal turned out to be 10.5 ± 3.6% under setting [1]; 109 ± 9.9% under setting [2]; 1.09 ± 0.23% under setting [3]; 0.237 ± 0.14% under setting [4]; 1.22% under setting [5]; 0.237 ± 0.21% under setting [6].

`O.O.O.O.O.O.O.O.O.O.O=S(=O)([O-])[O-].[Na+].[Na+]` [sodium sulfate]: the residual bioluminescent signal runs as follows: under setting [1], 81.9 ± 8.1%; under setting [2], 73.4 ± 5.7%; under setting [3], 51 ± 7.2%; under setting [4], 70.4 ± 8.2%; under setting [5], 20 ± 6.1%; under setting [6], 51.1 ± 3.8%.

On to `O=S(=O)([O-])[O-].[Mn+2]` [manganese(II) sulfate], for which the residual bioluminescent signal by setting is: under setting [1], 85 ± 11%; under setting [2], 82.6 ± 4.7%; under setting [3], 80.6 ± 12%; under setting [4], 77.1 ± 3.5%; under setting [5], 79.4 ± 13%; under setting [6], 57.4 ± 8.1%.

In the case of `[Cl-].[Na+]` [sodium chloride], the residual bioluminescent signal stood at 102 ± 17% under setting [1]; 104.5 ± 0.25% under setting [2]; 103 ± 19% under setting [3]; 101 ± 5.4% under setting [4]; 92.4 ± 2% under setting [5]; 79.7 ± 3.2% under setting [6].

For the molecule `O=C([O-])[O-].[Cs+].[Cs+]` [caesium carbonate], the residual bioluminescent signal is, setting by setting: under setting [1], 85.2 ± 14%; under setting [2], 93.8 ± 6.3%; under setting [3], 91.6 ± 14%; under setting [4], 103 ± 2.9%; under setting [5], 79.4 ± 4.7%; under setting [6], 56.2 ± 6.8%.

For the origin of these results see the supplement of paper PMC11628255, “Interference of metal ions on the bioluminescent signal of firefly, Renilla, and NanoLuc luciferases in high-throughput screening assays” (Frontiers in Chemistry, 2024).
